Laboratory results published in PubChem BioAssay.
Active and inactive are the calls of the source.

Key:
[1] = test system: PRMT1 (protein arginine N-methyltransferase 1); experiment: PRMT1 binders on small-molecule microarrays, primary screen, biochemical, small-molecule microarray, 635 nm fluorescence (AID 1088); settings: small-molecule microarray binding, higher = more signal;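 also: binding of Prmt1 protein to compounds spotted on small-molecule microarray slides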
[2] = yeast growth modulation, basal conditions, primary screen, YJM789 clinical isolate, OD600, 24 h (AID 1089);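 also: growth of clinical yeast isolate S. cerevisiae YJM 789 seeded 1000 cells per well; test concentration not given here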; settings: S. cerevisiae YJM789 growth, higher = more signal, called active from +8 up or from −8 down
[3] = fission yeast growth modulation, primary screen, strain 972, OD600, 24 h, no modulator (AID 1090);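 also: basal condition with compound alone and no growth modifier present; test concentration not given here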; settings: S. pombe 972 growth, higher = more signal, called active from +8 up or from −8 down
[4] = S. cerevisiae growth modulation with rapamycin, primary screen, strain BY4716, OD600, 96 h (AID 1091); settings: higher = more signal, called active from +8 up or from −8 down; also: test concentration not given here
[5] = target: Torsin-1A-interacting protein 2 (Homo sapiens) (UniProt Q8NFQ8); experiment: LULL1 binders on small-molecule microarray, primary screen, cell lysate, human LULL1 lysate, 635/667 nm fluorescence (AID 1092); settings: hLULL1 lysate binding, 635 nm fluorescence, higher = more signal;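 also: probe is lysate of COS7 cells overexpressing human LULL1; score merges per-feature 667 nm fluorescence with signal-to-noise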
[6] = E. coli growth modulation, two-sided OD650, primary screen, E. coli filamentation project, strain DRC41, 24 h (AID 1093); settings: OD650, 24 h, higher = more signal, called active from +8 up or from −8 down;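 also: MC1000 strain lacking acrAB efflux and sulA so SOS filamentation is blocked; test concentration not given here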
[7] = small-molecule microarray binders of probe aLefty2, primary screen, biochemical, biotinylated probe, 635/667 nm fluorescence (AID 1094); settings: higher = more signal;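 also: score merges spot fluorescence near 667 nm with spot signal-to-noise ratio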
[8] = test system: Noggin (protein binding on small-molecule microarray); experiment: Noggin binders on small-molecule microarray, primary screen, biochemical, 635/667 nm fluorescence (AID 1095); settings: 635 nm fluorescence, higher = more signal;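 also: score merges 667 nm feature fluorescence with signal to noise over triplicate slides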
[9] = target: Neurogenic locus notch homolog protein 3 (Homo sapiens) (UniProt Q9UM47); experiment: NOTCH3 binders on small-molecule microarray, primary screen, biochemical, 635/667 nm fluorescence (AID 1096); settings: NOTCH3 binding, 635 nm fluorescence, higher = more signal
[10] = small-molecule microarray binders of probe aEGFR, primary screen, biochemical, biotinylated probe, 635/667 nm fluorescence (AID 1097); settings: higher = more signal;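 also: probe is a biotinylated anti-EGFR antibody binding compounds printed on slides; score combines fluorescence near 667 nm and signal to noise of each spot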
[11] = test system: Plasmodium falciparum Sir2 (PF13_0152, Sir2A); experiment: pfSir2 binders on small-molecule microarrays, primary screen, biochemical, small-molecule microarray, 635 nm fluorescence (AID 1098); settings: small-molecule microarray binding, fluorescence 635 nm; higher = more signal;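 also: score merges spot fluorescence intensity with its signal-to-noise ratio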
[12] = small-molecule microarray binders of probe aDKK1, primary screen, biochemical, biotinylated probe, 635/667 nm fluorescence (AID 1099); settings: higher = more signal;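 also: score merges 667nm spot fluorescence with signal to noise across triplicate slides; reference of the scale not given here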
[13] = small-molecule microarray binders of probe aCHRDL2, primary screen, biochemical, biotinylated probe, 635/667 nm fluorescence (AID 1100); settings: higher = more signal
[14] = splicing luciferase reporter signal modulators, primary screen, spliceosome inhibition project, cell-based, HEK293, splice +/- reporter (AID 1101); settings: luminescence, 24 h, higher = more signal, called active from +8 up or from −8 down;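 also: HEK293 cells carrying a splicing-competent luciferase reporter gene; test concentration not given here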
[15] = target: Fibroblast growth factor 10 (Homo sapiens) (UniProt O15520); experiment: FGF10 binders on small-molecule microarrays, primary screen, biochemical, small-molecule microarray, 635 nm fluorescence (AID 1102); settings: FGF10 binding, fluorescence 635 nm, higher = more signal
[16] = test system: glycogen synthase kinase-3 (GSK3A per assay name; protocol says GSK3B); experiment: GSK3 binders on small-molecule microarrays, primary screen, biochemical, small-molecule microarray, 635 nm fluorescence, GSK3A (AID 1103); settings: small-molecule microarray binding, fluorescence 635 nm; higher = more signal; also: the record names both GSK3A and GSK3B
[17] = target: Epidermal growth factor receptor (Homo sapiens) (UniProt P00533); experiment: EGFR binders on small-molecule microarrays, primary screen, biochemical, small-molecule microarray, 635 nm fluorescence (AID 1104); settings: EGFR binding, higher = more signal;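 also: score merges 667 nm emission intensity with spot signal to noise over triplicate slides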
[18] = target: Follistatin-related protein 3 (Homo sapiens) (UniProt O95633); experiment: FSTL3 binders on small-molecule microarrays, primary screen, biochemical, small-molecule microarray, 635 nm fluorescence (AID 1105); settings: FSTL3 binding, higher = more signal;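 also: score merges emission near 667 nm and signal to noise per printed spot across three slides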
[19] = target: Dickkopf-related protein 1 (Homo sapiens) (UniProt O94907); experiment: DKK1 binders on small-molecule microarrays, primary screen, biochemical, small-molecule microarray, 635 nm fluorescence scan (AID 1106); settings: DKK1 binding, higher = more signal;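 also: score merges emission near 667 nm with signal to noise over three replicate slides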
[20] = test system: Inhibin beta A chain (activin A); experiment: INHBA (activin A) binders on microarrays, primary screen, biochemical, small-molecule microarray, 635 nm fluorescence scan (AID 1107); settings: small-molecule microarray binding, higher = more signal;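 also: mouse activin A protein probed at 4.33 µg/mL on printed slides; score merges bound-protein fluorescence near 667 nm with spot signal-to-noise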

Torsin-1A-interacting protein 2 (Homo sapiens), sequence (Q8NFQ8 whole entry, looked up): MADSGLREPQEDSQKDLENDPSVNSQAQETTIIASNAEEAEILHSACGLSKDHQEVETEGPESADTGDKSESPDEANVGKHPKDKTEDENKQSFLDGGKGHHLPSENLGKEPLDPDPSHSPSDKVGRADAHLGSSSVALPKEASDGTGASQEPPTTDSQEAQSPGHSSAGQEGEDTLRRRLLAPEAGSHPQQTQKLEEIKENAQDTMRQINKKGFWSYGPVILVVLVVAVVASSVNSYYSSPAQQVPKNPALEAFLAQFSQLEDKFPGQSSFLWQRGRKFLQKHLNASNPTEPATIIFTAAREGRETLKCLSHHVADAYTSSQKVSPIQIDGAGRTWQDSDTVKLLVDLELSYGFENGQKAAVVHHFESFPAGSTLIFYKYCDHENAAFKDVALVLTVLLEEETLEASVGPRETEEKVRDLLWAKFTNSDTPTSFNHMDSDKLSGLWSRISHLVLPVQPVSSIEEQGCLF
Neurogenic locus notch homolog protein 3 (Homo sapiens), sequence (Q9UM47 whole entry, looked up): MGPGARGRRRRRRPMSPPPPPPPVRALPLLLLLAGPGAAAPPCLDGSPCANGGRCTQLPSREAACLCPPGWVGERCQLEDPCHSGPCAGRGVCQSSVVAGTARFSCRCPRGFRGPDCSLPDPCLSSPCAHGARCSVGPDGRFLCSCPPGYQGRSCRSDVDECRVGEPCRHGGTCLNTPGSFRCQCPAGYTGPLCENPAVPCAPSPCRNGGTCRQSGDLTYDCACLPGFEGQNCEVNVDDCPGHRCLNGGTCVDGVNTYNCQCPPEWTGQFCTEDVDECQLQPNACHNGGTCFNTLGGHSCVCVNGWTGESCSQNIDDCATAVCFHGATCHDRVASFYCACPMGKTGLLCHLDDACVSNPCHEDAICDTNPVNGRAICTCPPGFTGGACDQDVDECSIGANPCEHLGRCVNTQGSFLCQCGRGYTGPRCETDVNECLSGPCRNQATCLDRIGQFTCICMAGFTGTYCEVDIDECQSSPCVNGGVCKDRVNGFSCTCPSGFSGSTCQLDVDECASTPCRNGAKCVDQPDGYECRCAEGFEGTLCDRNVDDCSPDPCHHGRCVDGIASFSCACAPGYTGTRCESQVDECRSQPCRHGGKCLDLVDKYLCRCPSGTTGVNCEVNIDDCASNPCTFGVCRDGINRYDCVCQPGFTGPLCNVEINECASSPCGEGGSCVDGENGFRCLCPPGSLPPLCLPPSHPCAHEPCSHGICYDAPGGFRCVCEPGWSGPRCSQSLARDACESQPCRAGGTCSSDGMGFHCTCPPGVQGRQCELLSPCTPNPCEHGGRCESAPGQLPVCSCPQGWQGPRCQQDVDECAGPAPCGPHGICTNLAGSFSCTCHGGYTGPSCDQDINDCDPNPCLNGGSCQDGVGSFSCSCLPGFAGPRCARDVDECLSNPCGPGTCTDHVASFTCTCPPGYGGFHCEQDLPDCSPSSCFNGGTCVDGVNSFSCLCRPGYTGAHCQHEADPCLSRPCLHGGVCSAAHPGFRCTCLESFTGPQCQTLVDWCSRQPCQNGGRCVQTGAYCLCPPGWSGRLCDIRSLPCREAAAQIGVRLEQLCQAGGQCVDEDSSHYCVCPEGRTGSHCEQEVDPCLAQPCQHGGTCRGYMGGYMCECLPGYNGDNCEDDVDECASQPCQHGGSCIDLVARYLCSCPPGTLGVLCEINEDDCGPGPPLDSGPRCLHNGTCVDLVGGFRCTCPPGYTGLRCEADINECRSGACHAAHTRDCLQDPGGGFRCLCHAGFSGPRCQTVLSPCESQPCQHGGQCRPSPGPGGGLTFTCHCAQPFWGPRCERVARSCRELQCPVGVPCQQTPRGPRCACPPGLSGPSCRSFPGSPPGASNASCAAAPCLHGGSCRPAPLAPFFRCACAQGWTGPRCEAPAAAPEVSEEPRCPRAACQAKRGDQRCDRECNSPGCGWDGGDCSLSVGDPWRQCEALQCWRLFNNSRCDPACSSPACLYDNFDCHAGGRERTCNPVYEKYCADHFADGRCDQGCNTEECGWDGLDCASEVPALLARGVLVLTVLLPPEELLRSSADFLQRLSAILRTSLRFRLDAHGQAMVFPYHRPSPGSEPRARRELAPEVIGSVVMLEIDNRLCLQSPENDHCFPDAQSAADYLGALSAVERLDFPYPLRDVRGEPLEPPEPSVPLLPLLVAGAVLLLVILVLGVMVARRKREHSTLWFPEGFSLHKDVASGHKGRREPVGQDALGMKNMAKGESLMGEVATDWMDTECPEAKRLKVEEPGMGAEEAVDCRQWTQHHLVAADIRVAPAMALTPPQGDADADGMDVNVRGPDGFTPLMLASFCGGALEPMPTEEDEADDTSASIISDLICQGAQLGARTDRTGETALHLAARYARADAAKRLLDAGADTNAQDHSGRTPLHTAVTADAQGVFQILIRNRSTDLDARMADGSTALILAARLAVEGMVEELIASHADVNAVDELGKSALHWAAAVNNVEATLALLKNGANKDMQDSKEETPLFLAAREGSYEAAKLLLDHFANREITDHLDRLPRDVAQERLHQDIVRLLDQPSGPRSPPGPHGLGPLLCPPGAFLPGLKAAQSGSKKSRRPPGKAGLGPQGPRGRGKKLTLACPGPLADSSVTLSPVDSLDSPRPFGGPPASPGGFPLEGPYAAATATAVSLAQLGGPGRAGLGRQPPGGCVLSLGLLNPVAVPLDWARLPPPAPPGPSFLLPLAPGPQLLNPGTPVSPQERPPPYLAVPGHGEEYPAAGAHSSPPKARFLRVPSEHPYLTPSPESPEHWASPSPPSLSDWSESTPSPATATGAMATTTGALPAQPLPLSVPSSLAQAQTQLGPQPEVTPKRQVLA
Epidermal growth factor receptor (Homo sapiens), sequence (P00533 whole entry, looked up): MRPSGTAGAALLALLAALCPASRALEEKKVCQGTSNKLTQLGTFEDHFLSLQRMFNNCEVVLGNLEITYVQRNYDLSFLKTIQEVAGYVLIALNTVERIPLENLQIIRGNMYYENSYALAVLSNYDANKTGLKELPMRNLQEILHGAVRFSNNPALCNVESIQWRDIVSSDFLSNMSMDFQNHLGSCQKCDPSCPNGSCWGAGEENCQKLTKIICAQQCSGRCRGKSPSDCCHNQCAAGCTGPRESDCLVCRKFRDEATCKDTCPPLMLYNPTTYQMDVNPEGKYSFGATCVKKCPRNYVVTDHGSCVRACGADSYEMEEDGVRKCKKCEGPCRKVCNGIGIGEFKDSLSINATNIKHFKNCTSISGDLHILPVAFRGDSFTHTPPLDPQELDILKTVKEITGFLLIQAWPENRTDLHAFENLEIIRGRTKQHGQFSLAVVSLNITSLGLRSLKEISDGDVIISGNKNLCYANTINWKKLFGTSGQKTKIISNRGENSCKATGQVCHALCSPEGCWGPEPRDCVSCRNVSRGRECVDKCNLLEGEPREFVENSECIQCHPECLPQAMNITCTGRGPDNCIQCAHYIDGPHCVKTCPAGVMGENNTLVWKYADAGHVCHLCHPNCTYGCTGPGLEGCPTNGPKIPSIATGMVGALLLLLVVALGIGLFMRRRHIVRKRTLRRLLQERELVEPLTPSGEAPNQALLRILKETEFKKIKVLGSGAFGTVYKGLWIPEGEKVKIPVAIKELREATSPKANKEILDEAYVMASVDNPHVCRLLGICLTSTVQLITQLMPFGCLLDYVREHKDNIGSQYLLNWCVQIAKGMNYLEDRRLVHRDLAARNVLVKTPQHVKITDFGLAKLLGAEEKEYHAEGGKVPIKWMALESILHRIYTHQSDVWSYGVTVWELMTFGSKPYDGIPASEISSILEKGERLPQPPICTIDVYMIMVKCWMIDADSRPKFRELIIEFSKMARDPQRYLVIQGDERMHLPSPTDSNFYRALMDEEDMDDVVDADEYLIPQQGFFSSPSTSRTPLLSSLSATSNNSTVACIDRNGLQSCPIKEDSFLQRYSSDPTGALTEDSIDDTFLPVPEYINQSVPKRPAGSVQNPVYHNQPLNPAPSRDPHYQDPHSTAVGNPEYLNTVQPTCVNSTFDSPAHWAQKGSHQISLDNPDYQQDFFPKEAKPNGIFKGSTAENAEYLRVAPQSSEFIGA
Dickkopf-related protein 1 (Homo sapiens), sequence (O94907 whole entry, looked up): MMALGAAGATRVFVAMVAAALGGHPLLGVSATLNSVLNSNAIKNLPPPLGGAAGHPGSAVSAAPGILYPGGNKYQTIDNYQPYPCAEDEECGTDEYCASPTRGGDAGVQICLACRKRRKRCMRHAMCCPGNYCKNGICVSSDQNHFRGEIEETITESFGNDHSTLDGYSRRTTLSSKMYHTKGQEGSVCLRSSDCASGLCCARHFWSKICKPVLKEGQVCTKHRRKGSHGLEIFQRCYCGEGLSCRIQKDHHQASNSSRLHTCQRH
Follistatin-related protein 3 (Homo sapiens), sequence (O95633 whole entry, looked up): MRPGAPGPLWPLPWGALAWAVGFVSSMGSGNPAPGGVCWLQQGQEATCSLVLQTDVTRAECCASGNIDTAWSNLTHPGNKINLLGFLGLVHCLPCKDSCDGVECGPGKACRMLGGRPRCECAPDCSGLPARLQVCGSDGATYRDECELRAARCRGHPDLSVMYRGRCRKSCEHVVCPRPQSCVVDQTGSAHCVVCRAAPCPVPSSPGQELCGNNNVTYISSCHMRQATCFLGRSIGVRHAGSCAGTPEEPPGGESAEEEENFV
Fibroblast growth factor 10 (Homo sapiens), sequence (O15520 whole entry, looked up): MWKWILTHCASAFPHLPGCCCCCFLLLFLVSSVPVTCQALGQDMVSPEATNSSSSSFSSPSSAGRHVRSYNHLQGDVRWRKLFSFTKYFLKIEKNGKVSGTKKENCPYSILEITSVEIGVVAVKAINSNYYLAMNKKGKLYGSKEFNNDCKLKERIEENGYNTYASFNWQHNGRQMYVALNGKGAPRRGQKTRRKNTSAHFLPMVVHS

Structure (SMILES)	composite z-score [1]	z-score [2]	z-score [3]	z-score [4]	composite z-score [5]	z-score [6]	composite z-score [7]	composite z-score [8]	composite z-score [9]	composite z-score [10]	composite z-score [11]	composite z-score [12]	composite z-score [13]	z-score [14]	composite z-score [15]	composite z-score [16]	composite z-score [17]	composite z-score [18]	composite z-score [19]	composite z-score [20]
CC(C)C(=C=CC[C@H](O)c1ccccc1OCCO)CCO	1.35	-0.655 (inactive)	-0.39 (inactive)	-0.236 (inactive)	2.48	-0.105 (inactive)	0.0349	-0.143	-0.131	-0.0915	0.0112	0.292	-0.0417	0.232 (inactive)	0.0544	-0.144	-0.585	-0.449	-0.679	0.913
CC(=O)N1Cc2ccccc2C[C@@]2(N=C(c3ccc(OCCCO)cc3)O[C@H]2c2ccccc2)C1=O	1.53	-3.56 (inactive)	-3.68 (inactive)	17.1 (active)	3.32	1.5 (inactive)	0.215	1.47	1.11	0.107	1.54	0.927	0.82	-2.97 (inactive)	1.16	1.09	0.361	1.19	0.653	1.03
O=C(CS)NCCCCCNC(=O)[C@H]1C[C@H]2C(=O)N[C@@H](Cc3ccccc3)C(=O)N2[C@H]1c1cccc(OCCO)c1	1.52	-3.02 (inactive)	-0.991 (inactive)	-0.276 (inactive)	2.55	1.94 (inactive)	0.0669	1.44	1.09	0.12	1.4	0.185	0.373	0.101 (inactive)	1.41	1.36	0.98	1.42	1.61	0.597
CC(C)[C@H]1COC(=O)N1C(=O)[C@H]1[C@@H](c2ccccc2)N(c2ccccc2)O[C@@H]1C	0.842	-0.384 (inactive)	-2.87 (inactive)	0.0611 (inactive)	1.29	0.874 (inactive)	-0.0023	0.403	0.757	-0.12	0.22	-0.139	-0.273	0.145 (inactive)	0.521	0.474	0.218	1.04	0.517	0.264
COCCOC(=O)N1C(=O)[C@@]2(c3cc(C#CC4(O)CCCCCC4)ccc31)[C@H](c1ccc(O)cc1)N1[C@H](c3ccccc3)[C@H](c3ccccc3)OC(=O)[C@H]1[C@@H]2C(=O)N1CCc2cc(OC)c(OC)cc2C1	1.56	-0.749 (inactive)	-0.395 (inactive)	-0.494 (inactive)	2.41	1.45 (inactive)	-0.0719	-0.435	-0.551	-0.226	1.23	-0.226	0.687	-0.597 (inactive)	-0.681	-0.32	-0.705	-1.15	-0.591	0.0107
